Screening results: PubChem, National Center for Advancing Translational Sciences (NCATS)
uPA generation – cell surface uPA generation inhibition; 0.31% of 330,000 active; Potency, µM (titrated, usually from 38.3 µM), usual class: inhibitors; cell surface uPA generation assay, qHTS; AID 540303; active = well fitted inhibition curve with a large enough effect; inconclusive = small, poorly fitted or top-dose-only effect; inactive = no such curve, though single readings can be large or run the other way; tested in mouse RAW 264.7 cells; also: nearly all actives have a fitted effect of over 55% in size
a7 integrin act – activators of alpha7 integrin expression for muscular dystrophy; alpha7betagal myoblasts, beta-gal FDG fluorescence, 48 h; Potency, µM (doses to about 38.3 µM), hits mostly activators; 0.064% of 350,000 active; AID 624291; also: nearly all actives have a fitted effect of over 60% in size
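alpha7betagal+/- myoblasts (passage 13, 250/well) treated 48 h at 37C with compounds at 1:260 dilution of DMSO stock. Lysed, then beta-galactosidase activity read as FDG fluorescence (ex 480/em 540) after 30 min, with pre-read for autofluorescence.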
Mito fusion yeast – mitochondrial division inhibition or fusion activation | S. cerevisiae fusion-defective mutant growth rescue, CellTiterGlo 48 h | Potency, µM (highest dose often 46.1 µM), hits mostly activators | 0.23% of 320,000 active | AID 485298; also: nearly all actives have a fitted effect of over 45% in size
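S. cerevisiae fusion-defective temperature-sensitive mutants (e.g. fzo1-1, mgm1-5) grown 48 h at 37C in YPEG (ethanol/glycerol non-fermentable) medium with 23 nl compound per well; growth rescue read as CellTiterGlo luminescence.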
RORgamma inh – blocks mouse ROR gamma transcriptional activity; P51450; Drosophila S2 Gal4-RORgamma UAS-luciferase reporter, 20 h; AID 2551; Potency, µM (doses to about 53.6 µM), hits mostly inhibitors; 5.4% of 310,000 active; also: nearly all actives have a fitted effect of over 60% in size
Target sequence (P51450 whole entry, looked up, the tested form may be a part): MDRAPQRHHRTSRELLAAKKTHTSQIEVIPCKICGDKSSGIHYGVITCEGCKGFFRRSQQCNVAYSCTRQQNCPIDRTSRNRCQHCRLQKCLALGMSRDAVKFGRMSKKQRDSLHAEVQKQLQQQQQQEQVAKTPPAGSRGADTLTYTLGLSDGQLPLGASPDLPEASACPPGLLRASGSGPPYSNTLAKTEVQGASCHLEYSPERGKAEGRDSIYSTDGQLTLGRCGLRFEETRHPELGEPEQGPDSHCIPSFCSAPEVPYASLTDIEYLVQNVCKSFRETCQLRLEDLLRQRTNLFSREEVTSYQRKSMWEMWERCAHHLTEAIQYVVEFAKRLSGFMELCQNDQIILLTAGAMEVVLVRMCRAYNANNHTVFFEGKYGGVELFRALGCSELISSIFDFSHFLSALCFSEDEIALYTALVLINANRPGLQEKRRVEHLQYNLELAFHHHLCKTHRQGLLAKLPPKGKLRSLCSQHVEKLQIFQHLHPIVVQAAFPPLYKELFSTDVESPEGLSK
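A Gal4/UAS one-hybrid system in insect cells: metallothionein-promoter Gal4–ROR gamma fusion plus Photinus luciferase reporter. Copper sulfate 700 uM final, 20 hr ambient incubation, luminescent detection after 10 min with reagent.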
BCR signal inh – blocks chronic active B-cell receptor signaling; ABC-DLBCL IkBa-CBG/CBR reporter, luminescence ratio, 4 h; Potency, µM (top dose mostly 46.1 µM), hits mostly inhibitors; 0.05% of 340,000 active; AID 493014; active = well fitted inhibition curve with a large enough effect in the signal ratio, with a control signal flat, not every such curve was filed as active; inconclusive = small, poorly fitted or top-dose-only effect, or effect the other way, or a change in a side signal; the % refers to the signal ratio
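TMD8 human ABC-DLBCL cells with doxycycline-inducible IκBα–green luciferase fusion and unfused red luciferase, in 0.5% FBS medium; compounds up to 46 uM, 4 h at 37C. Green/red luminescence ratio, filter-overlap corrected, fitted to concentration-response curves.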
VP16 counter – Gal4-VP16 reporter inhibition counter-screen | 3.5% of 310,000 active | AID 2546 | Drosophila S2 Gal4-VP16 UAS-luciferase, luminescence, 20 h | Potency, µM (doses to about 53.6 µM), hits mostly inhibitors;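 also: Gal4-VP16 expression switched on by copper sulfate through the metallothionein promoter; nearly all actives have a fitted effect of over 50% in size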
Of the large screens only hits and unclear results are named; the others gave an inactive call. Rows were chosen to be rich in hits. Some 5.5% of all compounds tested hit in one or more screens of this group. Unless noted, calls follow the shape of the dose curve; as a rule, active = well fitted curve in the direction sought with a large enough effect; inconclusive = small, poorly fitted or top-dose-only effect, or another doubt; inactive = no such curve, though single readings can be large; an effect the other way counts as inactive or inconclusive.

Oc1ccc(-[n+]2c(-c3ccccc3)cc(-c3ccccc3)cc2-c2ccccc2)cc1	uPA generation inconclusive, BCR signal inh inconclusive (no result: RORgamma inh, VP16 counter)
CC[C@@]1(O)C(=O)OCc2c1cc1n(c2=O)Cc2cc3c(O)cccc3nc2-1	RORgamma inh 0.355µM, VP16 counter inconclusive (no result: uPA generation, a7 integrin act, Mito fusion yeast, BCR signal inh)
Cc1ccc2c(c1)oc(=O)n2CC(=O)c1ccccc1	BCR signal inh inconclusive
CCSc1cc(C2C(C#N)=C(N)Oc3n[nH]c(C)c32)c(C)o1 (stereo not given)	RORgamma inh 11.2µM, BCR signal inh inconclusive, VP16 counter inconclusive
CC(C)[C@H](NC(=O)[C@H](CCC(=O)O)NC(=O)[C@H](Cc1ccccc1)NC(=O)[C@@H](C)NC(=O)[C@@H](N)Cc1ccc(O)cc1)C(=O)N[C@H](C(=O)NCC(N)=O)C(C)C	none (no result: uPA generation, a7 integrin act, Mito fusion yeast, BCR signal inh)
Cc1cccc(NC(=O)c2nc[nH]c2C(=O)N[C@@H](CCCCNC(=O)OC(C)(C)C)C(=O)OC(C)(C)C)c1	uPA generation inconclusive, RORgamma inh 6.31µM, VP16 counter 15.8µM
Cc1cccc(NC(=O)c2nc[nH]c2C(=O)NCCCCCNC(=O)OC(C)(C)C)c1	uPA generation inconclusive (no result: RORgamma inh, VP16 counter)
S=C=Nc1cccc2ccccc12	RORgamma inh 6.31µM, VP16 counter 12.6µM (no result: uPA generation, a7 integrin act, Mito fusion yeast, BCR signal inh)
C[C@H]1CO1	none (no result: uPA generation, a7 integrin act, Mito fusion yeast, BCR signal inh)
CCN(CC)CCCC(C)N=C(c1ccccc1)c1c(O)n(C)c(=O)n(C)c1=O (stereo not given)	RORgamma inh 0.631µM
CCOc1cccc2cc(C(=O)NCCC3=CCCCC3)c(=O)oc12	BCR signal inh inconclusive
COc1ccc(N2C(=O)CS(=O)C(c3ccccc3)C2=O)cc1 (stereo not given)	RORgamma inh 1.26µM, BCR signal inh inconclusive
O=C1CC(c2ccc(O)cc2)Oc2cc(O)cc(O)c21 (stereo not given)	RORgamma inh inconclusive (no result: a7 integrin act)
CCC(=NC(C)c1ccccc1)c1c(O)n(C)c(=O)n(C)c1=O (stereo not given)	RORgamma inh inconclusive, BCR signal inh inconclusive, VP16 counter 12.6µM
N#Cc1nn(-c2c(Cl)cc(C(F)(F)F)cc2Cl)c(N)c1S(=O)C(F)(F)F (stereo not given)	RORgamma inh inconclusive, VP16 counter 20µM (no result: uPA generation, a7 integrin act, Mito fusion yeast, BCR signal inh)
O=c1cc(CSc2ccc(Cl)cc2)nc(-c2ccccn2)[nH]1	uPA generation inconclusive, RORgamma inh 3.98µM, BCR signal inh inconclusive, VP16 counter 4.47µM
CC(=O)NC(Cc1ccc(N(CCCl)CCCl)cc1)C(=O)NC(CC(C)C)C(=O)O (stereo not given)	none
CN1CCC2(CC1)NC(=O)c1ccccc1N2	none
CCCC[C@@H](C)[C@@H](OC(=O)C[C@@H](CC(=O)O)C(=O)O)[C@H](C[C@@H](C)CCCCCC[C@@H](O)C[C@H](O)[C@H](C)N)OC(=O)C[C@@H](CC(=O)O)C(=O)O	none (no result: uPA generation, a7 integrin act, Mito fusion yeast, BCR signal inh)
CC(C)CCCC1(C)C=Cc2c(O)c3c(c(CCC(C)C)c2O1)OC12C(CC4CC1C(C)(C)OC2(CCC(C)C(=O)O)C4O)C3=O (stereo not given)	none (no result: uPA generation, a7 integrin act, Mito fusion yeast, BCR signal inh)
CCCNC(=O)c1c(N)n(CC2CCCO2)c2nc3ccccc3nc12 (stereo not given)	RORgamma inh inconclusive, BCR signal inh inconclusive, VP16 counter 6.31µM
Oc1ccc(Cl)cc1Cl	none (no result: uPA generation, a7 integrin act, Mito fusion yeast, BCR signal inh)
CN(C)C(=O)Cl	none (no result: uPA generation, a7 integrin act, Mito fusion yeast, BCR signal inh)
CC(Cc1ccc(C(C)(C)C)cc1)CN1CC(C)OC(C)C1 (stereo not given)	none (no result: uPA generation, a7 integrin act, Mito fusion yeast, BCR signal inh)
CC/C(=N\NC(=O)c1ccccc1Cl)c1c(O)n(C2CCCCC2)c(=O)[nH]c1=O	RORgamma inh 7.94µM, BCR signal inh inconclusive, VP16 counter 12.6µM
CC(C)(C)OC(=O)NCCCC[C@H](NC(=O)c1nc[nH]c1C(=O)NC1CCN(C(=O)OC(C)(C)C)CC1)C(=O)OC(C)(C)C	uPA generation inconclusive, RORgamma inh 11.2µM, BCR signal inh inconclusive, VP16 counter inconclusive
C=Cn1ccnc1P(=S)(c1c(C)nn(-c2ccccc2)c1C)c1nccn1C=C	BCR signal inh inconclusive
CCOC(=O)Cn1c(=O)oc2cc(S(=O)(=O)Nc3ccc(N(CC)CC)cc3C)ccc21	BCR signal inh inconclusive
COC(=O)c1cc(=O)n(Cc2ccco2)c(=Nc2ccc(F)c(Cl)c2)s1	uPA generation 10µM, RORgamma inh inconclusive, BCR signal inh inconclusive, VP16 counter inconclusive
CCN(CC)C(=O)Cn1c(=O)oc2ccccc21	BCR signal inh inconclusive
